Read-out in experiment [1]: Nuclear factor erythroid 2-related factor 2 (Homo sapiens) (UniProt Q16236)
Kind of experiment: LTEA_HepaRG_NFE2L2: Life Technologies and Expression Analysis (LTEA) Assay for Nuclear factor erythroid 2-related factor 2 (NFE2L2) Transcription Factor using HepaRG (AID 2283527).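 Note: TaqMan qRT-PCR transcript level normalised to ACTB GAPDH and POLR2A housekeeping genes.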 To be noted: mRNA level, 48 h; actives raise or lower the signal. In outline: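 Differentiated human HepaRG cells in serum-free induction medium were exposed for 48 h to eight concentrations (top 100 uM, half-log dilutions, 0.5% DMSO), in duplicate. NFE2L2 mRNA was quantified by TaqMan qRT-PCR, normalized to ACTB, GAPDH and POLR2A, with bidirectional fitting versus DMSO.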

Read-out in experiment [2]: succinate dehydrogenase complex iron sulfur subunit B (SDHB), SDHB (gene 6390)
In words: LTEA_HepaRG_SDHB: Life Technologies and Expression Analysis (LTEA) Assay for succinate dehydrogenase complex iron sulfur subunit B (SDHB) using HepaRG (AID 2283528). To be noted: mRNA level, 48 h; actives raise or lower the signal. In a few lines: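 HepaRG cells (~100,000/well, plated 48 h) exposed in duplicate for 48 h in serum-free induction medium to 8-point half-log series from 100 uM in 0.5% DMSO; mRNA by qRT-PCR normalised to ACTB, GAPDH, POLR2A; bidirectional fit versus DMSO.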

Read-out in experiment [3]: Signal transducer and activator of transcription 3 (Homo sapiens) (UniProt P40763)
In words: LTEA_HepaRG_STAT3: Life Technologies and Expression Analysis (LTEA) Assay for Signal transducer and activator of transcription (STAT3) using HepaRG (AID 2283529). To be noted: mRNA level, 48 h; actives raise or lower the signal. In outline:
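Differentiated human HepaRG cells in serum-free induction medium were exposed in duplicate for 48 h to eight half-log concentrations up to 100 uM in 0.5% DMSO. STAT3 mRNA was quantified by TaqMan qRT-PCR, normalized to ACTB, GAPDH and POLR2A, and fitted bidirectionally against DMSO.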

Read-out in experiment [4]: solute carrier (SLCO1B1), SLCO1B1 (gene 10599)
Kind of experiment: LTEA_HepaRG_SLCO1B1: Life Technologies and Expression Analysis (LTEA) Assay for solute carrier (SLCO1B1) using HepaRG (AID 2283530). To be noted: mRNA level, 48 h; actives raise or lower the signal. In a few lines:
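Gain or loss of SLCO1B1 mRNA is fitted against the 0.5% DMSO vehicle in human HepaRG liver cells treated 48 h at up to 100 uM in half-log steps. Expression comes from qRT-PCR normalized to endogenous controls.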

Read-out in experiment [5]: Transforming Growth Factor (TGFA), TGFA (gene 7039)
In words: LTEA_HepaRG_TGFA: Life Technologies and Expression Analysis (LTEA) Assay for Transforming Growth Factor (TGFA) using HepaRG (AID 2283532). To be noted: mRNA level, 48 h; actives raise or lower the signal. In a few lines:
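Differentiated human HepaRG cells, plated 48 h then switched to serum-free induction medium, were exposed in duplicate for 48 h to 8-point half-log series from 100 uM in 0.5% DMSO. TGFA mRNA measured by qRT-PCR, normalized to ACTB/GAPDH/POLR2A, bidirectional fit versus DMSO.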

Read-out in experiment [6]: Transforming Growth Factor (TGFB1), TGFB1 (gene 7040)
Kind of experiment: LTEA_HepaRG_TGFB1: Life Technologies and Expression Analysis (LTEA) Assay for Transforming Growth Factor (TGFB1) Transporter using HepaRG (AID 2283533). To be noted: mRNA level, 48 h; actives raise or lower the signal. In a few lines:
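Expression change of TGFB1 in human HepaRG cells is measured after a 48 h chemical exposure, up to 100 uM in 0.5% DMSO vehicle. Curves are fitted in both directions relative to the DMSO baseline.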

Read-out in another experiment: TIMP1, TIMP1 (gene 7076)
Kind of experiment: LTEA_HepaRG_TIMP1: Life Technologies and Expression Analysis (LTEA) Assay for TIMP1 using HepaRG (AID 2283534). To be noted: mRNA level, 48 h; actives raise or lower the signal. In outline:
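We dosed human liver HepaRG cultures for 48 hours with up to 100 uM test chemical and measured TIMP1 expression by qRT-PCR. Activity in either direction is fitted relative to the 0.5% DMSO vehicle.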

Read-out in experiment [7]: Tumor necrosis factor receptor 1 (TNFRSF1A), TNFRSF1A (gene 7132)
Kind of experiment: LTEA_HepaRG_TNFRSF1A: Life Technologies and Expression Analysis (LTEA) Assay for Tumor necrosis factor receptor 1 (TNFRSF1A) using HepaRG (AID 2283535). To be noted: mRNA level, 48 h; actives raise or lower the signal. In outline: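 Expression of TNFRSF1A in human HepaRG liver cells was measured by qRT-PCR 48 h after chemical dosing (maximum 100 uM). Bidirectional curve fitting used 0.5% DMSO as baseline.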

Read-out in experiment [8]: Thyroid Hormone Responsive (THRSP), THRSP (gene 7069)
Kind of experiment: LTEA_HepaRG_THRSP: Life Technologies and Expression Analysis (LTEA) Assay for Thyroid Hormone Responsive (THRSP) using HepaRG (AID 2283536). To be noted: mRNA level, 48 h; actives raise or lower the signal. In a few lines: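 Differentiated human HepaRG cells were exposed in duplicate for 48 h in serum-free induction medium to eight concentrations (top 100 uM, half-log steps, 0.5% DMSO). Expression was quantified by TaqMan qRT-PCR, normalized to ACTB, GAPDH and POLR2A, with bidirectional fitting against DMSO.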

Read-out in experiment [9]: Cellular tumor antigen p53 (Homo sapiens) (UniProt P04637)
In words: LTEA_HepaRG_TP53: Life Technologies and Expression Analysis (LTEA) Assay for Tumor Protein P53 (TP53) using HepaRG (AID 2283537). To be noted: mRNA level, 48 h; actives raise or lower the signal. In a few lines: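 Differentiated HepaRG cells in serum-free induction medium exposed 48 h in duplicate to 8 half-log concentrations, top 100 uM, 0.5% DMSO. TP53 mRNA by TaqMan qRT-PCR (Fluidigm), normalized to ACTB, GAPDH, POLR2A; fitted bidirectionally versus DMSO.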

Read-out in experiment [10]: UDP glucuronosyltransferase (UGT1A1), UGT1A1 (gene 54658)
In words: LTEA_HepaRG_UGT1A1: Life Technologies and Expression Analysis (LTEA) Assay for UDP glucuronosyltransferase (UGT1A1) using HepaRG (AID 2283538). To be noted: mRNA level, 48 h; actives raise or lower the signal. In a few lines: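 HepaRG cells, 0.5% DMSO vehicle, 48 h exposure in serum-free induction medium to 8-point half-log series topping at 100 uM, in duplicate. UGT1A1 mRNA by Fluidigm qRT-PCR, normalized to ACTB/GAPDH/POLR2A; bidirectional fit versus DMSO.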

Read-out in experiment [11]: UDP glucuronosyltransferase (UGT1A6), UGT1A6 (gene 54578)
Kind of experiment: LTEA_HepaRG_UGT1A6: Life Technologies and Expression Analysis (LTEA) Assay for UDP glucuronosyltransferase (UGT1A6) using HepaRG (AID 2283539). To be noted: mRNA level, 48 h; actives raise or lower the signal. In a few lines:
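Endpoint is UGT1A6 transcript induction or loss in a human liver cell line, quantified by TaqMan qRT-PCR 48 h after dosing. Concentrations ran from 100 uM downward in half-log steps in 0.5% DMSO; activity was fitted in both directions versus vehicle.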

Read-out in experiment [12]: X-box binding protein 1 (XBP1), XBP1 (gene 7494)
In words: LTEA_HepaRG_XBP1: Life Technologies and Expression Analysis (LTEA) Assay for X-box binding protein 1 (XBP1) using HepaRG (AID 2283540). To be noted: mRNA level, 48 h; actives raise or lower the signal. In a few lines: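 Human HepaRG monolayers receive test chemical for 48 h across an eight-point half-log series starting at 100 uM. XBP1 mRNA gain or loss is scored against DMSO by qRT-PCR.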

Experiment [13] is described as follows: LTEA_HepaRG_LDH_cytotoxicity: Cytotoxicity Assessment in the Life Technologies and Expression Analysis (LTEA) Assay (AID 2283563; active = hit-call score of the fitted dose curve at least 0.9, where 1 is the maximum). In outline: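 Human HepaRG hepatic cells are treated with test chemicals for 48 h at up to 100 uM in 0.5% DMSO. Cytotoxicity is scored from medium LDH against the vehicle control.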
Read-out in experiment [14]: sulfotransferase 2A1 (SULT2A1), SULT2A1 (gene 6822)
Kind of experiment: LTEA_HepaRG_SULT2A1: Life Technologies and Expression Analysis (LTEA) Assay for sulfotransferase 2A1 (SULT2A1) using HepaRG (AID 2283531). To be noted: mRNA level, 48 h; actives raise or lower the signal. In outline: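 Cells were plated and cultured 48 h, switched to serum-free induction medium, then dosed in duplicate for 48 h (8 concentrations, max 100 uM). RNA was isolated and SULT2A1 expression measured by qRT-PCR; gain or loss of signal fitted relative to DMSO.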

The nature of experiment [15]: TOX21_p53_BLA_p3_viability: Viability Assessment in the Tox21 HCT-116 p53 Agonism Beta-lactamase Assay, Phase 3 (AID 2283593; active = hit-call score of the fitted dose curve at least 0.9, where 1 is the maximum;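 note: cells exposed to compound for 16 h before reading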). In a few lines: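 HCT-116 cells (4000/well) rested 5 h at 37C, then got DMSO compounds by pin tool (217-fold dilution) for 16 h at 37C, 5% CO2. After the bla read, CellTiter-Glo was added and luminescence read at 30 min, room temperature.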

Experiment [16] deals with Cellular tumor antigen p53 (Homo sapiens) (UniProt P04637). Kind of experiment: TOX21_p53_BLA_p3_ratio: Tox21 HCT-116 p53 Agonism Beta-lactamase Assay, Ratio, Phase 3 (AID 2283596; active = hit-call score of the fitted dose curve at least 0.9, where 1 is the maximum). In outline:
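HCT116 p53-bla cells (4000/well) given compound in DMSO (217-fold dilution) after 5 h, incubated 16 h at 37C. CCF4-AM substrate 2 h at room temperature; 460/530 nm emission ratio, gain fitted against DMSO.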

Each structure is given as a SMILES string. Records with an inconclusive call do not appear. Calls of active or inactive are those of the source. Rule for the calls, unless noted: active = hit-call score of the fitted dose curve at least 0.9, where 1 is the maximum; inactive = score below 0.9.

Chain of Signal transducer and activator of transcription 3 (Homo sapiens) (P40763 whole entry, looked up): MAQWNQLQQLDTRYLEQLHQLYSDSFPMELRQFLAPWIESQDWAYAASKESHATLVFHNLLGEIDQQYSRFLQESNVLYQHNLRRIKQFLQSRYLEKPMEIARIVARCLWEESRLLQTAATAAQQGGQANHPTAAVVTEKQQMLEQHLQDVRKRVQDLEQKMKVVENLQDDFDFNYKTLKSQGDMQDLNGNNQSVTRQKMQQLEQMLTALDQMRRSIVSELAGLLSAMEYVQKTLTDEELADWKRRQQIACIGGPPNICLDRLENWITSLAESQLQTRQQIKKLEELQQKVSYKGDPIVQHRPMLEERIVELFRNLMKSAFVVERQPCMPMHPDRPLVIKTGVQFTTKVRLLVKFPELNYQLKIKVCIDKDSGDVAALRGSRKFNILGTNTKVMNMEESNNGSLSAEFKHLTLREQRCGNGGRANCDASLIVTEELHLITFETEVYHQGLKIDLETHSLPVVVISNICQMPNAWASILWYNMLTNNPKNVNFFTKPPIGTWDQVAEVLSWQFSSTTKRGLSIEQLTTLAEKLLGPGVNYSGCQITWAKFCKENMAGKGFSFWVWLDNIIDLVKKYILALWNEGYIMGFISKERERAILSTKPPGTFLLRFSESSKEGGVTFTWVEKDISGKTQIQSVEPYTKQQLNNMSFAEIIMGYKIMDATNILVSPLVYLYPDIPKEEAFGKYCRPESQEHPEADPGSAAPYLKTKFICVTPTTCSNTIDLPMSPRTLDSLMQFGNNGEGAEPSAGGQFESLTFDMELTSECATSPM
Chain of Nuclear factor erythroid 2-related factor 2 (Homo sapiens) (Q16236 whole entry, looked up): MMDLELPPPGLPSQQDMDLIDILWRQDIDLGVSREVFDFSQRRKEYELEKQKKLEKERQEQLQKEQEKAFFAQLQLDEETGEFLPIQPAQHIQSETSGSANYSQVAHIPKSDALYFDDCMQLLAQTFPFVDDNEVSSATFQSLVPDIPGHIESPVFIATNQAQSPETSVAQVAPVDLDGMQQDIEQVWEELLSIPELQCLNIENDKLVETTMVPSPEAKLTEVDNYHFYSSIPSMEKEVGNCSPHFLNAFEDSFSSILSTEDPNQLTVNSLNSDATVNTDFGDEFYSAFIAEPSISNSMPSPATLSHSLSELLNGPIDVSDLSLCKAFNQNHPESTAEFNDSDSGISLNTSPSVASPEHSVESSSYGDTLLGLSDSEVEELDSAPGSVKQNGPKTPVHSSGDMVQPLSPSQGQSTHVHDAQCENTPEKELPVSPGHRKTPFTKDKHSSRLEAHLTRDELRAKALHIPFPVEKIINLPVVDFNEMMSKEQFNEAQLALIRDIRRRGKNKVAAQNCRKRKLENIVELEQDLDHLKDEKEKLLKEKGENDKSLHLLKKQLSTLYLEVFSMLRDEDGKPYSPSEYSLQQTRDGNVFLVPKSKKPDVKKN
Chain of Cellular tumor antigen p53 (Homo sapiens) (P04637 whole entry, looked up): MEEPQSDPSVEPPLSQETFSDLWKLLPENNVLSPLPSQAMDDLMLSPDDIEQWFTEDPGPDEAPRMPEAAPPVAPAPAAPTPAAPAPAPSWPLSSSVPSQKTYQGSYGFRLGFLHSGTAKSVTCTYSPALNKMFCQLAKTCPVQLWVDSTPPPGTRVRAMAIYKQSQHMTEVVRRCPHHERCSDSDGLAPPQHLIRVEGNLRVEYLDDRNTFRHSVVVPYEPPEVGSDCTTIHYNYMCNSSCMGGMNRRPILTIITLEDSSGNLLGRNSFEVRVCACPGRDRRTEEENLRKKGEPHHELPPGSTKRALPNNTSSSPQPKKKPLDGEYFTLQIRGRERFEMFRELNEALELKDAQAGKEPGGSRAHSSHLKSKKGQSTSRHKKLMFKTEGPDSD

As for `O=C(O)CC(O)(CC(=O)O)C(=O)O`, the molecule was classed as inactive in experiment [1], in [2], in experiment [3], in [4], in [5] and in experiment [6]. The outcome is “inactive” in the experiment with TIMP1, TIMP1 (gene 7076); “inactive” in experiment [7]; “inactive” in experiment [8]; “inactive” in experiment [9]; “inactive” in [10]; “inactive” in experiment [11]. In addition, the molecule was classed as inactive in experiment [12] and in [13].

With `Cn1cnc2c1c(=O)[nH]c(=O)n2C`, the outcome in [1], in experiment [2], in [3], in [4], in [14] and in [5] was inactive. In addition, the outcome is “inactive” in [6]; “inactive” with TIMP1, TIMP1 (gene 7076); “inactive” in experiment [7]; “inactive” in experiment [8]; “inactive” in experiment [10]; “inactive” in experiment [11]. Besides, the call in experiment [12] and in experiment [13] was inactive.

For `CCCCCCCCCCCCCCCCO`, the outcome in experiment [1], in [2], in experiment [3], in experiment [4], in [5] and in [6] was inactive. The outcome in the experiment with TIMP1, TIMP1 (gene 7076) was “inactive”; in experiment [7], “inactive”; in experiment [8] it was “inactive”; in experiment [10], “inactive”; in experiment [11], “inactive”; in experiment [12], “inactive”. Further, in [13], the call was inactive.

By AC50 is commonly meant the concentration at which the activity in the assay is half-maximal. Take `CC(=O)CC(c1ccccc1)c1c(O)c2ccccc2oc1=O` (centres undefined): the outcome in [1], in experiment [2], in experiment [3], in experiment [4], in experiment [14] and in [5] was inactive. Besides, the outcome is “inactive” in experiment [6]; “inactive” with TIMP1, TIMP1 (gene 7076); “inactive” in experiment [7]; “inactive” in [10]; “inactive” in [11]; “inactive” in experiment [12]. The call in [13] was inactive. The half-maximal activity concentration (AC50) in experiment [8] is 34.5 µM (active).

Turning to `O=Cc1ccccc1C=O`, the molecule was classed as inactive in experiment [1], in experiment [2], in [3], in experiment [4], in experiment [14] and in experiment [5]. In addition, the outcome in [6] was “inactive”; with TIMP1, TIMP1 (gene 7076), “inactive”; in [7], “inactive”; in [8], “inactive”; in experiment [10], “inactive”; in [11] it was “inactive”. Moreover, the result in [12] and in [13] was inactive.

Consider `CC(C)COC(=O)CCCCC(=O)OCC(C)C`, for which the result in [1], in experiment [2], in experiment [3], in [4], in experiment [14] and in experiment [5] was inactive. For the same molecule, the outcome in experiment [6] was “inactive”; with TIMP1, TIMP1 (gene 7076), “inactive”; in experiment [7] it was “inactive”; in experiment [8], “inactive”; in experiment [10], “inactive”; in experiment [11], “inactive”. Moreover, the molecule was called inactive in experiment [12] and in experiment [13].

As for `CC(C)(C)c1ccccc1`, the outcome in experiment [1], in experiment [2], in experiment [3], in experiment [4], in experiment [5] and in experiment [6] was inactive. Also, the outcome with TIMP1, TIMP1 (gene 7076) is “inactive”; in [7], “inactive”; in experiment [8], “inactive”; in [9], “inactive”; in experiment [10], “inactive”; in experiment [11], “inactive”. For the same molecule, the molecule was classed as inactive in [12], in experiment [13], in [15] and in experiment [16].

In the case of `O=[Si]=O`, the molecule was classed as inactive in experiment [1], in experiment [2], in experiment [3], in experiment [4], in experiment [5] and in experiment [6]. Also, the outcome with TIMP1, TIMP1 (gene 7076) was “inactive”; in experiment [7], “inactive”; in [8], “inactive”; in experiment [9], “inactive”; in [10], “inactive”; in experiment [11] it was “inactive”. For the same molecule, the call in experiment [12], in experiment [13] and in experiment [15] was inactive.
